# Measurements: article PMC11006913
# Experiments:
# Assay in all cases: PBM; 200 nM protein, PBS
# Details in all cases: dsDNA, one strand shown
# HOXB4 [1] = molecular target: HOXB4 (Homo sapiens, UniProt P17483 148-234)
# HOXB4 [2] = molecular target: HOXB4 (Homo sapiens, UniProt P17483 148-234, V174I)
# HOXC10 [3] = molecular target: HOXC10 (Homo sapiens, UniProt Q9NYD6 254-340)
# HOXC10 [4] = molecular target: HOXC10 (Homo sapiens, UniProt Q9NYD6 254-340, K271E)
# VAX1 [5] = molecular target: VAX1 (Homo sapiens, UniProt Q5SQQ9 86-172)
# VAX1 [6] = molecular target: VAX1 (Homo sapiens, UniProt Q5SQQ9 86-172, T142I)
# VAX1 [7] = molecular target: VAX1 (Homo sapiens, UniProt Q5SQQ9 86-172, K157R)
# NKX2-6 = molecular target: T1, NKX2-6 (Homo sapiens, UniProt A6NCS4 118-204, R150C)
# T1 sequence: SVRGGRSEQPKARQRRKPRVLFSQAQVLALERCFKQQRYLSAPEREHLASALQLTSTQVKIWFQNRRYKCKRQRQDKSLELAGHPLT
# PRRX1 [8] = molecular target: PRRX1 (Homo sapiens, UniProt P54821 80-166, F113S)
# HOXA2 [9] = molecular target: HOXA2 (Homo sapiens, UniProt O43364 129-215, R185T)
# HOXA2 [10] = molecular target: HOXA2 (Homo sapiens, UniProt O43364 129-215, R185K)
# HOXA2 [11] = molecular target: HOXA2 (Homo sapiens, UniProt O43364 129-215, Y150S)
# PRRX1 [12] = molecular target: PRRX1 (Homo sapiens, UniProt P54821 80-166)
# HOXA2 [13] = molecular target: HOXA2 (Homo sapiens, UniProt O43364 129-215)
# ALX3 [14] = molecular target: ALX3 (Homo sapiens, UniProt O95076 139-225, N203Q)
# ALX3 [15] = molecular target: ALX3 (Homo sapiens, UniProt O95076 139-225)
# ALX3 [16] = molecular target: ALX3 (Homo sapiens, UniProt O95076 139-225, L168Q)
# ALX3 [17] = molecular target: ALX3 (Homo sapiens, UniProt O95076 139-225, L168V)
# ALX3 [18] = molecular target: ALX3 (Homo sapiens, UniProt O95076 139-225, N203S)
# HOXA4 = HOXA4 (Homo sapiens, UniProt Q00056 201-287, R217L)
# Chain of HOXA4 (Q00056 201-287 R217L): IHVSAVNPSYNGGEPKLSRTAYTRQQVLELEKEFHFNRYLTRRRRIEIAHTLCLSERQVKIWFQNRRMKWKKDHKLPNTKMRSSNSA
# Chain of HOXB4 (Homo sapiens, UniProt P17483 148-234, V174I) (P17483 148-234 V174I): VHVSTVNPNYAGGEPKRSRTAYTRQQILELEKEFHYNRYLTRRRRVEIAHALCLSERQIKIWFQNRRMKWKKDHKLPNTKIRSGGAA
# Chain of HOXB4 (Homo sapiens, UniProt P17483 148-234) (P17483 148-234): as the sequence (P17483 148-234 V174I) above, with I27V counted along it
# Chain of HOXC10 (Homo sapiens, UniProt Q9NYD6 254-340) (Q9NYD6 254-340): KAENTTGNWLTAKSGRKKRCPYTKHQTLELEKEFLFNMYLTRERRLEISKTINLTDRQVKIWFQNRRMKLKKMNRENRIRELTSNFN
# Chain of PRRX1 (Homo sapiens, UniProt P54821 80-166, F113S) (P54821 80-166 F113S): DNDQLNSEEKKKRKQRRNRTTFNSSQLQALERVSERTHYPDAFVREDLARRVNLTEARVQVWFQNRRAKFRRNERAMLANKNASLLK
# Chain of HOXC10 (Homo sapiens, UniProt Q9NYD6 254-340, K271E) (Q9NYD6 254-340 K271E): as the sequence (Q9NYD6 254-340) above, with K18E counted along it
# Chain of PRRX1 (Homo sapiens, UniProt P54821 80-166) (P54821 80-166): as the sequence (P54821 80-166 F113S) above, with S34F counted along it
# Chain of HOXA2 (Homo sapiens, UniProt O43364 129-215) (O43364 129-215): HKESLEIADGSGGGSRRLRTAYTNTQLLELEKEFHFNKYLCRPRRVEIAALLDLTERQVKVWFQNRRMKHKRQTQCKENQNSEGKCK
# Chain of VAX1 (Homo sapiens, UniProt Q5SQQ9 86-172) (Q5SQQ9 86-172): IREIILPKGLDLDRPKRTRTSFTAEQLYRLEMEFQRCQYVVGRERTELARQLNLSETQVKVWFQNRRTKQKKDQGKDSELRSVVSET
# Chain of HOXA2 (Homo sapiens, UniProt O43364 129-215, Y150S) (O43364 129-215 Y150S): as the sequence (O43364 129-215) above, with Y22S counted along it
# Chain of VAX1 (Homo sapiens, UniProt Q5SQQ9 86-172, T142I) (Q5SQQ9 86-172 T142I): as the sequence (Q5SQQ9 86-172) above, with T57I counted along it
# Chain of VAX1 (Homo sapiens, UniProt Q5SQQ9 86-172, K157R) (Q5SQQ9 86-172 K157R): as the sequence (Q5SQQ9 86-172) above, with K72R counted along it
# Chain of ALX3 (Homo sapiens, UniProt O95076 139-225, L168Q) (O95076 139-225 L168Q): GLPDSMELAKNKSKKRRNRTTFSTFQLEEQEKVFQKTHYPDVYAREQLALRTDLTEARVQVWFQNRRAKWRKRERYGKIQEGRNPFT
# Chain of HOXA2 (Homo sapiens, UniProt O43364 129-215, R185T) (O43364 129-215 R185T): as the sequence (O43364 129-215) above, with R57T counted along it
# Chain of HOXA2 (Homo sapiens, UniProt O43364 129-215, R185K) (O43364 129-215 R185K): as the sequence (O43364 129-215) above, with R57K counted along it
# Chain of ALX3 (Homo sapiens, UniProt O95076 139-225) (O95076 139-225): as the sequence (O95076 139-225 L168Q) above, with Q30L counted along it
# Chain of ALX3 (Homo sapiens, UniProt O95076 139-225, L168V) (O95076 139-225 L168V): as the sequence (O95076 139-225 L168Q) above, with Q30V counted along it
# Chain of ALX3 (Homo sapiens, UniProt O95076 139-225, N203Q) (O95076 139-225 N203Q): as the sequence (O95076 139-225 L168Q) above, with Q30L, N65Q counted along it
# Chain of ALX3 (Homo sapiens, UniProt O95076 139-225, N203S) (O95076 139-225 N203S): as the sequence (O95076 139-225 L168Q) above, with Q30L, N65S counted along it
sequence,measurement,setting,value
ACTATATG,binding signal,HOXB4 [1],"9.48 upbm affinity estimate (log intensity, higher = more binding, comparable within an allelic series)"
same,binding signal,HOXB4 [2],"9.35 upbm affinity estimate (log intensity, higher = more binding, comparable within an allelic series)"
GCAGGGCC,binding signal,HOXB4 [1],"7.4 upbm affinity estimate (log intensity, higher = more binding, comparable within an allelic series)"
same,binding signal,HOXC10 [3],"10 upbm affinity estimate (log intensity, higher = more binding, comparable within an allelic series)"
same,binding signal,HOXB4 [2],"7.46 upbm affinity estimate (log intensity, higher = more binding, comparable within an allelic series)"
same,binding signal,HOXC10 [4],"10 upbm affinity estimate (log intensity, higher = more binding, comparable within an allelic series)"
same,binding signal,VAX1 [5],"6.92 upbm affinity estimate (log intensity, higher = more binding, comparable within an allelic series)"
same,binding signal,VAX1 [6],"7 upbm affinity estimate (log intensity, higher = more binding, comparable within an allelic series)"
same,binding signal,VAX1 [7],"6.86 upbm affinity estimate (log intensity, higher = more binding, comparable within an allelic series)"
CGGGACCA,binding signal,HOXB4 [1],"7.51 upbm affinity estimate (log intensity, higher = more binding, comparable within an allelic series)"
same,binding signal,HOXC10 [3],"10.1 upbm affinity estimate (log intensity, higher = more binding, comparable within an allelic series)"
same,binding signal,HOXB4 [2],"7.58 upbm affinity estimate (log intensity, higher = more binding, comparable within an allelic series)"
same,binding signal,NKX2-6,"9.71 upbm affinity estimate (log intensity, higher = more binding, comparable within an allelic series)"
same,binding signal,HOXC10 [4],"10.1 upbm affinity estimate (log intensity, higher = more binding, comparable within an allelic series)"
CCCGCGGG,binding signal,HOXB4 [1],"8.38 upbm affinity estimate (log intensity, higher = more binding, comparable within an allelic series)"
same,binding signal,PRRX1 [8],"9.46 upbm affinity estimate (log intensity, higher = more binding, comparable within an allelic series)"
same,binding signal,HOXA2 [9],"7.19 upbm affinity estimate (log intensity, higher = more binding, comparable within an allelic series)"
same,binding signal,HOXB4 [2],"7.82 upbm affinity estimate (log intensity, higher = more binding, comparable within an allelic series)"
same,binding signal,HOXA2 [10],"10.4 upbm affinity estimate (log intensity, higher = more binding, comparable within an allelic series)"
same,binding signal,HOXA2 [11],"10.4 upbm affinity estimate (log intensity, higher = more binding, comparable within an allelic series)"
same,binding signal,PRRX1 [12],"9.2 upbm affinity estimate (log intensity, higher = more binding, comparable within an allelic series)"
same,binding signal,HOXA2 [13],"7.26 upbm affinity estimate (log intensity, higher = more binding, comparable within an allelic series)"
GACCGTGC,binding signal,HOXB4 [1],"7.54 upbm affinity estimate (log intensity, higher = more binding, comparable within an allelic series)"
same,binding signal,PRRX1 [8],"9.27 upbm affinity estimate (log intensity, higher = more binding, comparable within an allelic series)"
same,binding signal,HOXB4 [2],"7.53 upbm affinity estimate (log intensity, higher = more binding, comparable within an allelic series)"
same,binding signal,PRRX1 [12],"9.23 upbm affinity estimate (log intensity, higher = more binding, comparable within an allelic series)"
CCCCCGTA,binding signal,HOXB4 [1],"7.91 upbm affinity estimate (log intensity, higher = more binding, comparable within an allelic series)"
same,binding signal,PRRX1 [8],"9 upbm affinity estimate (log intensity, higher = more binding, comparable within an allelic series)"
same,binding signal,HOXB4 [2],"7.84 upbm affinity estimate (log intensity, higher = more binding, comparable within an allelic series)"
same,binding signal,ALX3 [14],"7.68 upbm affinity estimate (log intensity, higher = more binding, comparable within an allelic series)"
same,binding signal,ALX3 [15],"7.71 upbm affinity estimate (log intensity, higher = more binding, comparable within an allelic series)"
same,binding signal,ALX3 [16],"7.65 upbm affinity estimate (log intensity, higher = more binding, comparable within an allelic series)"
same,binding signal,ALX3 [17],"7.65 upbm affinity estimate (log intensity, higher = more binding, comparable within an allelic series)"
same,binding signal,ALX3 [18],"7.65 upbm affinity estimate (log intensity, higher = more binding, comparable within an allelic series)"
same,binding signal,PRRX1 [12],"9.39 upbm affinity estimate (log intensity, higher = more binding, comparable within an allelic series)"
AATGATTA,binding signal,HOXB4 [1],"13.1 upbm affinity estimate (log intensity, higher = more binding, comparable within an allelic series)"
same,binding signal,HOXA4,"12 upbm affinity estimate (log intensity, higher = more binding, comparable within an allelic series)"
same,binding signal,HOXB4 [2],"13.8 upbm affinity estimate (log intensity, higher = more binding, comparable within an allelic series)"
CACGTGCG,binding signal,HOXB4 [1],"7.64 upbm affinity estimate (log intensity, higher = more binding, comparable within an allelic series)"
same,binding signal,HOXB4 [2],"7.71 upbm affinity estimate (log intensity, higher = more binding, comparable within an allelic series)"
AACGATAT,binding signal,HOXB4 [1],"10.7 upbm affinity estimate (log intensity, higher = more binding, comparable within an allelic series)"
same,binding signal,HOXB4 [2],"10.9 upbm affinity estimate (log intensity, higher = more binding, comparable within an allelic series)"
CAGGGTCC,binding signal,HOXB4 [1],"7.33 upbm affinity estimate (log intensity, higher = more binding, comparable within an allelic series)"
same,binding signal,HOXC10 [3],"10 upbm affinity estimate (log intensity, higher = more binding, comparable within an allelic series)"
same,binding signal,HOXB4 [2],"7.37 upbm affinity estimate (log intensity, higher = more binding, comparable within an allelic series)"
same,binding signal,HOXC10 [4],"10 upbm affinity estimate (log intensity, higher = more binding, comparable within an allelic series)"
AATTGGTA,binding signal,HOXB4 [1],"10.7 upbm affinity estimate (log intensity, higher = more binding, comparable within an allelic series)"
same,binding signal,HOXB4 [2],"11 upbm affinity estimate (log intensity, higher = more binding, comparable within an allelic series)"
CAGAAGGC,binding signal,HOXB4 [1],"7.78 upbm affinity estimate (log intensity, higher = more binding, comparable within an allelic series)"
same,binding signal,HOXB4 [2],"7.7 upbm affinity estimate (log intensity, higher = more binding, comparable within an allelic series)"
